Each structure is given as a SMILES string. Inconclusive results are not listed. Active and inactive are the calls of the source. The call rests on the fitted dose curve; in most records, active means well fitted curve in the direction sought with a large enough effect; inconclusive means small, poorly fitted or top-dose-only effect, or another doubt; inactive means no such curve, though single readings can be large; an effect the other way counts as inactive or inconclusive.

Potency data for 12 compounds are collected here from PubChem BioAssay (NCATS).

A short description of experiment [1]: qHTS Screen of the MIPE 4.0 Collection Against Ewings Sarcoma (TC32) (AID 1259256). Further: nearly all actives have a fitted effect of over 45% in size. In a few lines: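 CellTiter-Glo luminescence after 48 h compound exposure (titration) gave viability; percent activity used DMSO-treated cells as no inhibition and medium-only wells as full inhibition. Cells grown in RPMI/5% FBS, dosed 4 h post-seeding.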
A short description of experiment [2]: NS1 protein of Zika virus - qHTS assay to identify small molecule inhibitors in human HEK 293 cells (AID 1347053). Further: nearly all actives have a fitted effect of over 55% in size. The method in brief:
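Compound-treated (1 h pre-infection) HEK 293 cells infected with ZIKV MR766, MOI = 0.5; after 24 h at 37 C, NS1 read by TR-FRET; data normalized to uninfected and infected controls.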
(Quantitative high-throughput screening tests each substance at several concentrations.)

Experiment [3] is described as follows: qHTS of pediatric cancer cell lines to identify multiple opportunities for drug repurposing: Primary screen for TC32 cells (AID 1347089). Further: nearly all actives have a fitted effect of over 60% in size. In a few lines:
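Measured quantity: luminescence from CellTiter-Glo, reflecting metabolically active TC32 cells following 48 h of compound. Curves came straight from multi-point titrations, with 8 or 11 points in primary and 11 in confirmatory screening.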

The nature of experiment [4]: qHTS of pediatric cancer cell lines to identify multiple opportunities for drug repurposing: Primary screen for DAOY cells (AID 1347090). Further: nearly all actives have a fitted effect of over 55% in size. In a few lines:
(§1)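 Cell viability, CellTiter-Glo luminescence; 500-1,000 cells/well, 8- or 11-point titration, 48 h compound exposure at 37 degrees C, 5% CO2. Controls: DMSO neutral, bortezomib 2.3 µM final as positive.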

Experiment [5] in a line: qHTS of pediatric cancer cell lines to identify multiple opportunities for drug repurposing: Primary screen for A673 cells (AID 1347092). Further: nearly all actives have a fitted effect of over 45% in size. In a few lines: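 Cells are plated, rested 5 h, dosed by pintool, incubated 48 h, then lysed with CellTiter-Glo and read by luminescence. DMSO is the neutral control; bortezomib at 2.3 uM final is the positive control.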
Experiment [6] is described as follows: qHTS of pediatric cancer cell lines to identify multiple opportunities for drug repurposing: Primary screen for SK-N-MC cells (AID 1347093). In a few lines:
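Metabolically active cells were quantified by ATP-dependent luminescence (CellTiter-Glo, 15 min at room temperature) following 48 h treatment. Cells had been plated at 500-1,000 per well and settled for 5 h beforehand.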

Experiment [7] is described as follows: qHTS of pediatric cancer cell lines to identify multiple opportunities for drug repurposing: Primary screen for BT-37 cells (AID 1347094). In a few lines:
(§2)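 Quantitative HTS format: each compound titrated (MIPE 11 points from 0.78 nM, NPC 8 points from 0.59 nM) onto cells plated 5 hours earlier. After 48 h at 37 degrees C, CellTiter-Glo luminescence was recorded.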

Experiment [8] in a line: qHTS of pediatric cancer cell lines to identify multiple opportunities for drug repurposing: Primary screen for U-2 OS cells (AID 1347096). Further: nearly all actives have a fitted effect of over 50% in size. In a few lines: (§3)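 Cells (500-1,000/well) rested 5 h, then received compounds for 48 h; metabolically active cells were measured by CellTiter-Glo luminescence. Final concentrations spanned up to 46 µM (MIPE, 11-point) or 0.59 nM-46 µM (NPC, 8-point) in primary screens, 11-point in follow-ups.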

The nature of experiment [9]: qHTS of pediatric cancer cell lines to identify multiple opportunities for drug repurposing: Primary screen for Saos-2 cells (AID 1347097). Further: nearly all actives have a fitted effect of over 40% in size. The method in brief:
as §2

A short description of experiment [10]: qHTS of pediatric cancer cell lines to identify multiple opportunities for drug repurposing: Primary screen for SK-N-SH cells (AID 1347098). Further: nearly all actives have a fitted effect of over 65% in size. In a few lines: as §3
A short description of experiment [11]: qHTS of pediatric cancer cell lines to identify multiple opportunities for drug repurposing: Primary screen for NB1643 cells (AID 1347099). Further: nearly all actives have a fitted effect of over 50% in size. In a few lines: as §2
Experiment [12] in a line: qHTS of pediatric cancer cell lines to identify multiple opportunities for drug repurposing: Primary screen for LAN-5 cells (AID 1347100). In a few lines: as §3
A short description of experiment [13]: qHTS of pediatric cancer cell lines to identify multiple opportunities for drug repurposing: Primary screen for NB-EBc1 cells (AID 1347095). In a few lines: as §2
A short description of experiment [14]: qHTS of pediatric cancer cell lines to identify multiple opportunities for drug repurposing: Primary screen for SJ-GBM2 cells (AID 1347091). The method in brief: as §1
Potency means the concentration at half of the fitted maximal effect.

With `CC(N[C@H]1CCCC[C@H]1NC(=O)c1ccc(Cl)cc1)c1cccc2ccccc12` (some centres not stated), the Potency result in [1], in experiment [2], in [3] and in experiment [8] was “inactive” throughout. Moreover, the Potency in experiment [4] was 0.0296 µM (active); in [5], 0.743 µM (active); in [6], 0.0209 µM (active); in experiment [7], 1.53 µM (active); in [9], 0.0662 µM (active); in experiment [10], 4.82 µM (active). The figures for the Potency in experiment [11] and in experiment [12] were 0.418 µM (active) and 2.96 µM (active), respectively.
As to `CC(O)(C#Cc1ccc2c(c1)N(c1nc(N)ncc1Cl)CC2)c1nccs1` (configuration not stated), the Potency in [1] is 20.9 µM (active); in experiment [4], 7.43 µM (active); in experiment [5] it was 5.9 µM (active); in experiment [6] it was 2.35 µM (active); in experiment [10], 21.5 µM (active); in experiment [11], 16.6 µM (active). Further, the Potency entry in [13] and in experiment [8] was “inactive” each time.
On to `Oc1cc(-c2nc(-c3ccccc3)[nH]c2-c2ccncc2)ccc1Cl`, for which the Potency in [1] was 18.7 µM (active); in experiment [2], 37.2 µM (active); in [4] it was 5.9 µM (active); in experiment [14], 4.69 µM (active); in experiment [5] it was 1.48 µM (active); in [6] it was 0.662 µM (active). The Potency in [7] was 3.85 µM (active); in experiment [13] it was 3.72 µM (active); in experiment [9], 11.8 µM (active); in [10], 19.2 µM (active); in [11], 18.7 µM (active); in experiment [12] it was 16.6 µM (active). The Potency result in experiment [3] was “inactive”.
As for `COc1cccc2c1C(=O)c1c(O)c3c(c(O)c1C2=O)C[C@@](O)(C(C)=O)C[C@H]3O[C@H]1C[C@H](N)[C@H](O)[C@H](C)O1`, the Potency in experiment [1] was 0.0469 µM (active); in [3], 0.234 µM (active); in experiment [4], 0.187 µM (active); in [14], 0.0662 µM (active); in experiment [5], 0.0469 µM (active); in [6], 0.0469 µM (active). Besides, the Potency in [7] is 0.0273 µM (active); in [8], 0.118 µM (active); in [9] it was 0.264 µM (active); in [10], 0.121 µM (active).
For `Nc1ccn(C[C@@H](CO)OCP(=O)(O)O)c(=O)n1`, the Potency entry in [1], in experiment [2], in experiment [3], in experiment [4], in experiment [14] and in experiment [6] was “inactive” each time. For the same compound, the Potency entry in experiment [7], in [13], in [8], in experiment [9], in [10] and in [11] was “inactive” throughout. In addition, in [12], the Potency entry was “inactive”.
Regarding `Cn1cc(C2=C(c3c4n(c5ccccc35)CCC(CN)C4)C(=O)NC2=O)c2ccccc21` (configuration not stated), the Potency in experiment [1] was 20.9 µM (active); in [2] it was 13.2 µM (active); in experiment [14] it was 14.8 µM (active); in experiment [5], 5.9 µM (active); in experiment [7], 27.3 µM (active); in experiment [13] it was 18.7 µM (active). The Potency is 18.7 µM (active) in experiment [9], 24.1 µM (active) in experiment [10], 26.4 µM (active) in experiment [11] and 26.4 µM (active) in [12].
As for `COc1ccc(S(=O)(=O)Nc2cc(-c3c(O)ccc4ccccc34)c(O)c3ccccc23)cc1`, the Potency in experiment [1] was 18.7 µM (active); in [14] it was 18.7 µM (active); in [5] it was 7.43 µM (active); in [6], 3.32 µM (active); in experiment [7], 24.3 µM (active); in [13] it was 8.33 µM (active). The Potency in experiment [9] was 4.69 µM (active); in experiment [11], 18.7 µM (active); in experiment [12], 7.43 µM (active). The Potency result in experiment [2], in experiment [3] and in [8] was “inactive” in each case.
Consider `CC(=O)OCC(=O)[C@@]1(O)CC[C@H]2[C@@H]3CCC4=CC(=O)CC[C@]4(C)[C@@H]3C(=O)C[C@@]21C`, for which the Potency result in [1], in [2], in experiment [3], in experiment [14], in experiment [5] and in experiment [6] was “inactive” in each case. The Potency entry in experiment [7], in experiment [13], in [8], in [9], in [10] and in experiment [11] was “inactive” in each case. In [12], the Potency entry is “inactive”.
In the case of `C[C@H](NCc1ccc(OCc2cccc(F)c2)cc1)C(N)=O`, the Potency was 14.8 µM (active) in experiment [1]; 23.5 µM (active) in experiment [2]; 18.6 µM (active) in [3]; 10.5 µM (active) in experiment [14]; 5.9 µM (active) in experiment [5]; 2.64 µM (active) in experiment [6]. In addition, the Potency was 19.3 µM (active) in [7]; 10.5 µM (active) in experiment [13]; 18.7 µM (active) in experiment [8]; 16.6 µM (active) in [9]; 30.4 µM (active) in [10]; 14.8 µM (active) in experiment [11]. Besides, in [12], the Potency is 7.43 µM (active).
For `CC(=CC(=O)Nc1ccccc1C(=O)O)c1ccc2ccccc2c1`, the Potency in experiment [1] was 9.35 µM (active); in experiment [2], 14.8 µM (active); in experiment [6], 8.33 µM (active). In addition, the Potency entry in experiment [3], in experiment [14], in [8] and in experiment [12] was “inactive” each time.
For `Cc1cncc2cccc(S(=O)(=O)N3CCCN(C(=O)CN)C[C@@H]3C)c12`, the Potency is 1.18 µM (active) in [1]; 10.4 µM (active) in experiment [3]; 14.8 µM (active) in [5]; 2.35 µM (active) in experiment [9]; 1.48 µM (active) in experiment [12]. Moreover, the Potency result in experiment [2], in [7], in experiment [8] and in [11] was “inactive” throughout.
For the compound `O=C(Nc1cc2cc[nH]c2cn1)c1ccccc1`, the Potency in [1] is 13.2 µM (active); in experiment [4], 14.8 µM (active); in [14], 14.8 µM (active); in experiment [5], 7.43 µM (active); in experiment [6] it was 11.8 µM (active); in experiment [7] it was 7.69 µM (active). The Potency in [13] is 13.2 µM (active); in [9], 11.8 µM (active); in experiment [10], 19.2 µM (active); in [11], 14.8 µM (active); in experiment [12], 14.8 µM (active). Also, the Potency entry in experiment [2] is “inactive”.
